# Screening results from PubChem BioAssay.
# A selection: hits, their analogues and other compounds. The true share with any hit is near 32%.
# CYP2C19 act – human CYP2C19 activators, primary screen, biochemical, luminescence; 96,000 tested, under 10 active; Cytochrome P450 2C19 (Homo sapiens), P33261; AID 1025, 2008; activation factor at 5 µM; recombinant CYP2C19, luciferin-H EGE luminescence; stronger effect = higher value; 0 = fully inhibited enzyme, 1 = untreated enzyme;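 active = activation factor of at least 2 at 5 µM in the primary screen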;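 also: 0 = wells with 2.5 mM tranylcypromine and 1 = vehicle-only wells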
# Target sequence (P33261 whole entry, looked up): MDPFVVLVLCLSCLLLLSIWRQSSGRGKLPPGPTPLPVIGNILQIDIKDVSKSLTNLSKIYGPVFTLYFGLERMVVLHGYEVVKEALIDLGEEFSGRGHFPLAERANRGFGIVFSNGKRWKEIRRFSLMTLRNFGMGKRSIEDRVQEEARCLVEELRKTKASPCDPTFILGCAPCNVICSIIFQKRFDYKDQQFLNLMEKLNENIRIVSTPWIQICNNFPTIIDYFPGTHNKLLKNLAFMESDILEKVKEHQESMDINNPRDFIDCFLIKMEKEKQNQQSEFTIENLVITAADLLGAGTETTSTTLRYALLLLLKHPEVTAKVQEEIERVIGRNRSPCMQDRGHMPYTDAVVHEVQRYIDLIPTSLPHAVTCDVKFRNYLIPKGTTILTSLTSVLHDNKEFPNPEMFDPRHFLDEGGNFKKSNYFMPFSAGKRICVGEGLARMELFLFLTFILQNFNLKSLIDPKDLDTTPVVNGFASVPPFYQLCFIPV
# PostGolgi ctrl – growth inhibition of yeast control strain, primary screen, counter-screen for post-Golgi transport modulator project. efflux-deficient yeast background strain, growth absorbance A615, 16 h. inhibition, % at 10 µM. 5% of 98,000 active
# CYP2C9 inh – blockers of cytochrome P450 2C9 activity – biochemical, luminescence, ADME assay, primary screen; P11712; CYP2C9 Supersomes, luciferin-H conversion; inhibition, % at 5 µM; 20% of 96,000 active;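 active = blocking of liver enzyme CYP2C9 beyond about 50% at 5 µM, limit read from the data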
# CYP2C19 inhib – blockers of cytochrome P450 2C19 activity – biochemical, luminescence, ADME assay, primary screen. P33261. CYP2C19 Supersomes, luciferin-H EGE luminescence, 30 min. inhibition, % at 5 µM. 21% of 96,000 active. AID 778, 2007;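 active = CYP2C19 inhibition above a set limit at 5 µM in the primary screen, cut at about 50% in these data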;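 also: plate controls were negative control wells for no effect and 2.5 mM tranylcypromine positive control for full effect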
# PostGolgi yeast – phenotypic screen on post-Golgi transport, primary screen; AID 739, 2007; post-Golgi transport phenotypic cell assay; inhibition, % at 10 µM; 0.9% of 98,000 active;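 also: yeast cells grown in 1536-well plates; yeast grown about 18 h at 30C before absorbance read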
# CYP2C9 activ – human CYP2C9 activators, primary screen, biochemical, luminescence; Cytochrome P450 2C9 (Homo sapiens), P11712; recombinant CYP2C9, luciferin-H conversion; stronger effect = higher value; factor 1 = untreated enzyme, 0 = blocked; activation factor at 5 µM; AID 1024, 2008; 1.4% of 96,000 active;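 active = activation factor of 2 or more for CYP2C9 at a 5 µM dose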;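 also: 0 = sulfaphenazole-blocked wells and 1 = vehicle-only wells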
# Active calls of the source: *; . = not tested or not shown. Rule as the data show it, unless noted: active = inhibition above about 30%; inactive = the rest.
SMILES,CYP2C19 act,PostGolgi ctrl,CYP2C9 inh,CYP2C19 inhib,PostGolgi yeast,CYP2C9 activ
O=C(O)CSC1CC(=O)N(c2ccc(Cl)cc2)C1=O (stereo not drawn),1,.,-3,2,.,1
NC(=O)CSc1nc2scc(-c3ccco3)c2c(=O)n1-c1ccccc1,0.9,-5,38,14,-15,0.6
O=C(NCCc1csc(-c2cccnc2)n1)c1ccc(Br)o1,0.5,1,42,52*,-4,0.6
CCOC(=O)C1CCCN(C(=O)c2cc(-c3ccc(C)cc3)on2)C1 (stereo not drawn),0.7,5,29,28,0,0.7
CCCc1nc2ccccc2c(=O)n1/N=C/c1c(C)[nH]n(-c2ccc(C)cc2)c1=O,0.9,0,67*,12,-3,0.3
CCOc1ccc(NC(=O)Nc2ccc3c(c2)nnn3C)cc1,1.2,0,-23,-24,3,1.2
CN=C1S/C(=C\c2ccc(N3CCOCC3)c(F)c2)C(=O)N1C,0.9,6,7,12,-12,0.9
CCCCn1nnnc1SCC(=O)Nc1ccc2c(c1)OCCO2,0.3,22,59*,67*,2,0.4
CCCCNS(=O)(=O)c1ccc(OC)cc1,0.6,2,9,37,5,0.9
CCN(CC)S(=O)(=O)c1cc(C(=O)OCC(=O)c2ccc3c(c2)NC(=O)CO3)ccc1Cl,0.9,-3,4,11,3,1
O=C(Nc1ccc(OCC(=O)N2CCN(S(=O)(=O)c3ccccc3)CC2)cc1)c1ccco1,1,7,3,-3,0,1
CCCC(=O)NCc1cc(-c2nn(C)c(=O)c3ccccc23)ccc1C,0.7,15,40,25,-20,0.6
CC(=O)n1c2ccccc2c2ccccc21,0.5,4,68*,47,1,0.3
COc1cccc(-n2nnc3c(=O)n(Cc4ccc(Br)cc4)cnc32)c1,0.9,3,7,11,-5,0.9
Cc1ccc(Nc2nnns2)cc1C,0.6,14,34,40,-5,0.7
COCCCNCCCCOc1c(Cl)cc(C)cc1Br,0.8,-3,11,21,-1,0.9
O=C(Nc1ccc2c(c1)OCO2)c1cncc(Br)c1,0.9,18,8,14,4,0.9
O=C1c2ccccc2C(=O)N1CCCCSc1nnnn1-c1ccccc1,0.5,14,51*,48,2,0.5
O=C(Nc1cccc(O)c1)c1cc(-c2ccco2)on1,0.8,3,-104,16,15,2*
C=CCN1CC(c2nc3ccccc3n2Cc2ccccc2)CC1=O (stereo not drawn),1,-1,2,4,6,1
COc1ccc(C2NCCO2)cc1OC (stereo not drawn),1,-1,0,2,-4,1
CCC(=Nc1ccc(N)cc1)C1=C(O)C(C(=O)OC)C(C)(C)CC1=O (stereo not drawn),0.8,-4,29,21,-3,0.7
CC(C)CCN=Cc1c(O)n(-c2ccccc2)c(=O)c2ccccc12,0.8,39*,16,19,6,0.8
O=C(CCn1c(=O)[nH]c2ccccc2c1=O)Nc1ccccc1,0.5,0,47,53*,5,0.5
CCOC(=O)C(CC)Sc1nc2c(c(=O)[nH]c(=O)n2C)n1CCc1ccccc1 (stereo not drawn),0.4,12,78*,60*,4,0.2
c1ccc(-c2nc3nc4ccccc4nc3n2Cc2ccco2)cc1,0.9,32*,51*,8,-10,0.5
COc1ccc(OC)c(N=C(C)C2=C(O)COC2=O)c1,0.7,-3,18,34,-4,0.8
CN(C)c1ccc(CNn2cnnc2SCc2ccc(F)cc2)cc1,0,9,63*,98*,-2,0.4
Cc1cc(C)nc(SCC(=O)Nc2ccc(S(=O)(=O)NC(C)(C)C)cc2)n1,0.9,8,58*,13,1,0.4
CCCCn1c(NC(=O)c2ccccc2)c(C#N)c2nc3ccccc3nc21,1,1,81*,-1,-8,0.2
